Among the data in PubChem BioAssay (NCI) are growth inhibition values, retold here.

The panel holds about 79,000 compounds, 15% with a hit somewhere; the sample as a whole holds those more often. Unmarked numbers belong to inactive results. The source made the active and inactive calls. Cut-off read from the data, not from the text of the source: active = growth inhibition above about 70%; inactive = the rest.

The experiment can be described thus: NCI Yeast Anticancer Drug Screen. Data for the mlh1 rad18 strain (AID 175). The following applies: S. cerevisiae mlh1 rad18 strain growth inhibition; at 50.0 µM; active compounds read high. The method, boiled down: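 Yeast w/ defined DNA-repair lesions; compound exposure; growth vs vehicle controls → % inhibition.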
For the molecule `O=C1NC(=S)NC(=O)C1=Cc1cc2c(cc1[N+](=O)[O-])OCO2`, the growth inhibition is -7.8%.

Turning to `O=S(=O)(O)c1ccc(Cl)cc1`, the growth inhibition is 9.1%.

Consider `CCN(CC)c1cccc(OC(=O)NC)c1`, for which the growth inhibition was -10%.

`O=C1OC(Br)c2ccccc21` (stereo not given): the growth inhibition is -7.65%.

For the molecule `CCOP(=O)(OCC)O/N=C(/c1ccccc1)C(C)C`, the growth inhibition is 2.4%.

Take `Cc1cc2[nH]c3c(C#N)c(OC(=O)N(C)C)c(-c4ccccc4)c(=O)n3c2cc1C`: the growth inhibition is 1.6%.

Regarding `CC(=O)Nc1cc([As](C)(=O)O)ccc1O`, the growth inhibition is -1.85%.

For the molecule `COc1ccc(N2CC=C(c3ccccc3)OP2(=O)N(CCCl)CCCl)cc1` (stereo not given), the growth inhibition is -3.2%.

Regarding `CC(=O)CC(C)=O.CC(=O)CC(C)=O.[Cl][Sn][c]1ccccc1`, the growth inhibition was 57.5%.

For `COP(=S)(c1ccccc1)N(C)C(=O)Oc1cccc(C(C)C)c1` (stereo not given), the growth inhibition is 45.7%.

Regarding `O=NNc1ccc(C(F)(F)F)cn1`, the growth inhibition is -15.2%.

Take `CC1(C)N=C(N)N=C(N)N1c1cccc(CCCCc2ccc(S(=O)(=O)F)c(Cl)c2)c1`: the growth inhibition was 99.7% (active).

For `Cc1cc([N+](=O)[O-])c(N)c([N+](=O)[O-])c1`, the growth inhibition was -4.75%.

With `CNC(=O)N1CN(c2ccccc2)C2(CCN(Cc3ccccc3)CC2)C1=O`, the growth inhibition was -4.1%.

Turning to `CC([OH2+])CNCCN.CC([OH2+])CNCCN.O=[N+]([O-])[O-].[Cu+2]` (stereo not given), the growth inhibition is 0.2%.

For `[Cl][Co][Br].[NH-]CC[NH-].[NH-]CC[NH-]`, the growth inhibition is 21.2%.

On to `[C-]#[O+].[C-]#[O+].[C-]#[O+].[C-]#[O+].[C-]#[O+].[C-]#[O+].[C-]#[O+].[C-]#[O+].[C-]#[O+].[CH2-]C.[Co].[Co].[Co]`, for which the growth inhibition is 33.8%.

With `CCOP(=O)(OCC)C(C)(C)OC(=O)NC#N`, the growth inhibition was -28.8%.

As for `O=C(NC(Cl)=C(Cl)Cl)P(=O)(c1ccccc1)c1ccccc1`, the growth inhibition was 3%.

`O=NC1C(=O)NC(=O)NC1=O`: the growth inhibition is -3.65%.

`N#CC(C#N)=Cc1ccc(C=C(C#N)C#N)cc1`: the growth inhibition was -8.75%.

In the case of `O=S(=O)(O)C1CCC(O)C2[N-]CCCC21.O=S(=O)(O)C1CCC(O)C2[N-]CCCC21.[Ni+2]` (stereo not given), the growth inhibition was 23.9%.

`CC(=O)Nc1cc([As](=O)(O)O)ccc1O`: the growth inhibition is 33.8%.

As for `O=[N+]([O-])c1ccc(OCc2ccc(S(=O)(=O)F)cc2Cl)c(Cl)c1`, the growth inhibition is -3.6%.

As to `CCOP(=O)(OCC)O/N=C(/C#N)c1ccccc1`, the growth inhibition is -1%.

`CC1(C)C(=O)/C(=N\O)C[C@@]2(C)C1=CC[C@@H]1[C@@H]2CC[C@]2(C)C(=O)/C(=N/O)C[C@@H]12`: the growth inhibition was -12.1%.

For the molecule `CC(=O)OCC1OC([Se-])C(OC(C)=O)C(OC(C)=O)C1OC(C)=O.N#CCC[PH+](CCC#N)CCC#N.[Au+]` (stereo not given), the growth inhibition is 10.1%.

On to `c1ccc(C(c2ccccc2)C2CCNCC2)cc1`, for which the growth inhibition was 2.85%.

`O=CC1(c2ccccc2)CCNCC1`: the growth inhibition is 8.85%.

Regarding `CCOC(=O)/C=C1/C=C(C)CC(C)(C)C1` (tested in a mixture with another compound), the growth inhibition is 1.7%.

Regarding `O=C1OC(c2ccccc2)(c2ccccc2)C(=O)OC1(c1ccccc1)c1ccccc1`, the growth inhibition was 19.2%.

On to `CCOc1ccccc1C=C(C#N)C#N`, for which the growth inhibition was -4.15%.

As to `CC(=O)Nc1cc([As]=O)ccc1O` (stereo not given), the growth inhibition was 32.6%.

In the case of `CCC1(CC)C(=O)NC(=NCCCC(N)C(=O)O)NC1=O` (stereo not given), the growth inhibition is 7.4%.

Take `O=[As](c1ccccc1)(c1ccccc1)c1ccc(Br)cc1`: the growth inhibition is 4.7%.

Turning to `C[N+]1([O-])C2CCC1CC(O)C2` (stereo not given), the growth inhibition is 17.4%.

As to `CC(Br)C(=O)C(CCN(C)C)(c1ccccc1)c1ccccc1` (stereo not given), the growth inhibition is 17.1%.

Take `N#Cc1ccccn1`: the growth inhibition is 5.9%.

Turning to `C#CC(=O)[O][Sn]([c]1ccccc1)([c]1ccccc1)[c]1ccccc1`, the growth inhibition is 99% (active).

On to `C=CCNCC(O)c1ccccc1` (stereo not given), for which the growth inhibition was 4.6%.
